Assay outcomes deposited in PubChem BioAssay by several laboratories.
Fh CTSL1 inh: Fasciola hepatica cathepsin L1 inhibitors, primary screen, counter-screen for PFM18AAP inhibitor project, biochemical, QFRET, fluorogenic peptide substrate | recombinant F. hepatica cathepsin L1, Z-Leu-Arg-MCA fluorescence | inhibition, % at 5.96 µM | hit rate 0.49% among 300,000 | AID 1906, 2009;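 active = inhibition above the mean of all tested compounds plus 3 SD, set per screening campaign, cut at about 17% in these data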;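 also: 0% = plate median of test compound wells and 100% = 1 µM Z-Phe-Ala-diazomethylketone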
HNF4A DNA FP: change in binding of human HNF4A to DNA, primary screen, biochemical, fluorescence polarization, FITC-DNA. hit rate 0.3% among 360,000. Hepatocyte nuclear factor 4-alpha (Homo sapiens), P41235. 1 h. activity change, % at 10 µM; in the data active = activity change above about 30%, passing the limit was not always enough
PHOSPHO1 inh: PubChem AID 1565; Phosphoethanolamine/phosphocholine phosphatase (Homo sapiens), Q8TCT1; recombinant PHOSPHO1, absorbance phosphatase assay; inhibition, % at 13.3 µM; hit rate 1.1% among 290,000; in the data active = inhibition above about 60%
Target sequence (Q8TCT1 whole entry, looked up): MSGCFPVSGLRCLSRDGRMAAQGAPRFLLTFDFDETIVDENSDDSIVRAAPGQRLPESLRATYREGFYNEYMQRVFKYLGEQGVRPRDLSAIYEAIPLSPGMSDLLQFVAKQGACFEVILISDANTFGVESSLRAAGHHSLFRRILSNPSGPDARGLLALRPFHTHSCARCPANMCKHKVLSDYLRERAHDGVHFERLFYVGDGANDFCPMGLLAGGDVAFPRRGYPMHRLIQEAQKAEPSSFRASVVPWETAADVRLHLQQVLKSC
Rpn11 block: Rpn11 (PSMD14) deubiquitinase inhibitors, primary screen, biochemical, fluorescence polarization, uHTS | 26S proteasome non-ATPase regulatory subunit 14 (Homo sapiens), O00487 | human 26S proteasome, Ub4-pepOG fluorescence polarization; 20S core pre-blocked with epoxomicin | inhibition, % at 20 µM | hit rate 0.59% among 360,000;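 active = inhibition at 20 µM, scaled to each plate's controls, above about 33%, limit read from the data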
NRP1-CendR mod: modulators of CendR peptide binding to NRP-1, primary screen, biochemical, fluorescence polarization, uHTS. AID 602438, 2012. FAM-RPARPAR peptide binding to NRP-1. hit rate 0.85% among 360,000. inhibition, % at 25 µM;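 active = inhibition or corrected inhibition above about 18%, plus a signal ratio from 0.5 to 1.5, limit read from the data, passing the limit was not always enough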
TPT1 inhibitor: Candida albicans TPT1 enzyme inhibitors, primary screen, biochemical, fluorescence polarization; tRNA 2'-phosphotransferase TPT1 (Candida albicans SC5314); recombinant caTPT1, FP RNA substrate dephosphorylation; inhibition, % at 5 µM; hit rate 0.81% among 300,000; AID 1962, 2009;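 active = inhibition above the mean of all tested compounds plus 3 SD, set per screening campaign, cut at about 24% in these data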;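 also: plate controls were DMSO alone for no effect and ferristatin control at 100 nM for full effect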
caTPT1 confirm: Candida albicans TPT1 inhibitors, confirmation, biochemical, fluorescence polarization, triplicate; shares compounds with TPT1 inhibitor; recombinant caTPT1, RNase T1 coupled; inhibition, % at 5 µM; hit rate 74% among 2,400; AID 2149, 2009;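 active = inhibition above the primary screen limit, the mean inhibition of all tested compounds plus 3 SD, cut at about 25% in these data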
RNase T1 inh: RNase T1 inhibitors, counter-screen for TPT1 inhibitor project, biochemical, fluorescence polarization. inhibition, % at 5 µM. shares compounds with TPT1 inhibitor. hit rate 83% among 2,400. RNase T1 cleavage, 1536-well;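 active = inhibition above the solvent-only control well mean plus 3 SD, limit set per screening run, cut at about 23% in these data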;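 also: plate controls were DMSO wells with enzyme for no effect and wells without RNase T1 for full effect; inhibitors block cleavage so intact labeled substrate keeps polarization high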
Target sequence (P00651 whole entry, looked up): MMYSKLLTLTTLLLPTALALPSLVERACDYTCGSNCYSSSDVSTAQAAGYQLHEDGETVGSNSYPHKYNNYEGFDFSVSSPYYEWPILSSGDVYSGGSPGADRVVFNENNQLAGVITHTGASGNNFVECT
Starred values were filed as active, the others as inactive; . = not tested or not shown. Only some compounds are listed: those with a hit (about 3.3% of all), similar ones and a draw of the others.

SMILES | Fh CTSL1 inh | HNF4A DNA FP | PHOSPHO1 inh | Rpn11 block | NRP1-CendR mod | TPT1 inhibitor | caTPT1 confirm | RNase T1 inh
CCc1sc(C(=O)Nc2nc(C)cs2)cc1C | . | 4 | 27 | -2 | -7 | . | . | .
COCCCC1CCN(C(=O)CCc2nnc(CCCCc3ccccc3)o2)CC1 | 16 | 3 | -6 | -2 | 9 | -2 | . | .
O=C(NC1CCCCC1)c1cc(S(=O)(=O)N2CCN(c3ccccc3)CC2)ccc1Cl | . | 2 | . | -1 | -2 | . | . | .
CCN(c1ccccc1)S(=O)(=O)c1nnc(NC(=O)C(C)(C)C)s1 | 1 | 0 | 26 | -6 | 8 | -4 | . | .
COc1ccc(OC)c(C2=C/C(=C/c3ccccn3)C(=O)O2)c1 | -3 | 6 | 2 | . | 89 | 80* | 84* | 90*
CCOC(=O)C1=C(O)/C(=C/c2ccccn2)SC1=Nc1ccc(Cl)cc1 | 4 | 0 | 3 | 0 | -4 | 1 | . | .
Cc1ccc(-c2cc(C(=O)O)c3sc(N4CCCCC4)nc3n2)cc1 | -1 | 1 | -22 | 16 | -7 | 27* | 5 | 10
CCC(CO)NC(=O)c1cccc(S(=O)(=O)N2c3ccccc3CC2C)c1 (centres undefined) | 1 | -1 | -23 | -7 | 16 | 1 | . | .
C#CCN1C(=O)S/C(=C/c2cc(C)n(CC)c2C)C1=O | 0 | 2 | -4 | 2 | -6 | -2 | . | .
Cc1cc(N2C(=O)C(O)=C(C(=O)c3cc4ccccc4o3)C2c2cccs2)no1 (centres undefined) | 0 | 7 | 2 | 15 | -28 | 41* | 30* | 39*
CCn1ncc(Br)c1C(=O)Nc1cc(C)cc(C)c1 | 0 | 2 | 0 | 5 | -8 | 34* | 7 | 13
CC(C)[C@H]1C(=O)Nc2ccccc2N1C(=O)N[C@@H](Cc1ccccc1)C(=O)N[C@H](Cc1ccccc1)C(=O)O | -2 | 0 | 23 | -4 | -4 | -1 | . | .
Cn1nccc1C(=O)N/N=C/c1c(O)ccc2ccccc12 | -4 | 26 | 29 | 23 | -7 | 37* | 44* | 49*
COc1ccc(C(=O)Nc2cc(C(C)=O)c(/C=C/N(C)C)oc2=O)cc1 | 9 | 117* | 7 | . | -204 | 114* | 125* | 130*
CCOC(=O)c1c(NC(=O)CCS(=O)(=O)c2ccccc2)sc2c1CCN(C)C2 | -20 | 21 | 27 | 8 | -46 | 35* | 21 | 28*
CCN1C(=O)/C(=C/c2ccc(N3CCCC3)cc2)NC1=S | 5 | 148 | -15 | . | 132 | 150* | 154* | 142*
CC(=O)c1sc2nc(CSc3nnnn3-c3ccccc3)[nH]c(=O)c2c1C | 5 | 38* | -11 | . | -164 | 71* | 69* | 81*
COc1ccc(CNC(=O)/C=C/c2cc([N+](=O)[O-])ccc2OC(F)F)cc1OC | -1 | -1 | 9 | -1 | 0 | 37* | 7 | 8
COC(=O)COc1ccc(S(=O)(=O)N2CCN(c3ccc(F)cc3)CC2)cc1 | 0 | -3 | -14 | -7 | -10 | -1 | . | .
CC(=Nc1cccc(O)c1)c1sc2ccccc2c1O | 5 | -5 | 20 | 4 | -18 | 66* | 94* | 105*
C=CCC1(CC=C)CCCN1C(=O)c1cc(COc2ccc(C)nc2)on1 | 3 | 2 | 24 | -3 | 5 | -3 | . | .
O=C(OCCN1C(=O)c2ccccc2C1=O)c1cc2ccccc2o1 | -2 | 0 | 10 | 5 | 13 | -3 | . | .
CCCCC1=CC2=C(c3ccco3)C(=O)C(C)(OC(=O)c3ccc(OC)cc3)C(=O)C2=CN1Cc1ccccc1 (centres undefined) | 8 | -4 | 22 | -10 | -39 | -8 | . | .
Cc1nc(N2CCOCC2)nc(N2CCCCC2)c1[N+](=O)[O-] | -1 | 0 | -14 | -9 | -24 | 0 | . | .
Cc1[nH]c(=S)c(C#N)c2c1CCCC2 | -5 | -3 | -1 | -1 | 5 | 3 | . | .
SMILES | Fh CTSL1 inh | HNF4A DNA FP | PHOSPHO1 inh | Rpn11 block | NRP1-CendR mod | TPT1 inhibitor | caTPT1 confirm | RNase T1 inh
O=C1/C(=C/c2ccc(O)cc2)SC(=S)N1CC1CCCO1 (centres undefined) | 0 | 91* | 56 | . | -199 | 75* | 81* | 83*
CCc1nc2ccc(C(=O)NCCc3ccc(OC)c(OC)c3)cc2nc1CC | 0 | 2 | 10 | 6 | 5 | 0 | . | .
C[N+]1(CC#CC(O)(c2ccccc2)c2ccccc2)CCCC1 | -1 | -2 | -13 | -7 | -29 | -1 | . | .
O=C1Nc2ccccc2C1=O | 1 | 2 | . | -7 | 4 | -4 | . | .
Cc1cc2ccccn2c1C(=O)c1ccncc1 | -2 | -5 | -28 | -6 | 2 | 3 | . | .
COc1ccc(CN2C(=O)C(O)(CC(=O)c3ccc4c(c3)OCO4)c3ccccc32)cc1OC (centres undefined) | -1 | 5 | -9 | 5 | -4 | 0 | . | .
O=c1oc(/C=C/c2ccc([N+](=O)[O-])s2)nc2ccccc12 | -1 | 9 | . | 81* | -182 | 60* | 59* | 70*
CN1CCc2c(sc3c2C(=O)NC(c2ccc(-c4cccc(Cl)c4)o2)N3)C1 (centres undefined) | 3 | 71* | 44 | . | -162 | 115* | 111* | 117*
COc1ccc(N(C(=O)c2cccnc2)S(=O)(=O)c2cccc([N+](=O)[O-])c2)cc1 | 2 | 0 | 25 | 1 | 0 | 68* | 5 | 7
CCCc1cc2c(=O)n(NC(=O)c3nn(C)cc3[N+](=O)[O-])c(C)nc2s1 | 2 | 1 | 2 | -1 | 9 | 57* | 4 | 5
O=C(Nc1nnc(S(=O)(=O)N2CCCCCC2)s1)c1ccccc1Br | 5 | -6 | 25 | -8 | -13 | 3 | . | .
COCCN(C(=O)COC(=O)c1ccc2[nH]c(C)c(C)c2c1)c1c(N)n(Cc2ccccc2)c(=O)[nH]c1=O | 6 | 11 | . | 23 | -57 | 28* | 60* | 71*
Cc1ccc(N2CCN(C(=O)C3CCC(=O)N(Cc4ccc(Cl)cc4)C3)CC2)c(C)c1 (centres undefined) | . | 1 | 31 | 0 | 0 | . | . | .
CC12CN(C(=O)c3cccc([N+](=O)[O-])c3)C3(C#N)CC1CCC23C (centres undefined) | . | 8 | . | -1 | 8 | . | . | .
COc1ccc(N2CCN(C(=O)c3ccc4c(c3)NC(=O)C(CSCc3cccc(F)c3)N4)CC2)cc1 (centres undefined) | 1 | . | -6 | . | . | 85* | 8 | 14
CC1CCCc2sc3ncn(N)c(=N)c3c21 (centres undefined) | 0 | 2 | 8 | -2 | -3 | 61* | 16 | 22*
